# Results reported in PubChem BioAssay AID1259313 (Sanford-Burnham Center for Chemical Genomics, 2017).
# Out of some 340,000 compounds screened, about 8,500 (2.5%) were called active. Shown is part of a subset that was picked to be rich in actives. Values without a mark were called inactive.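 How the source made its calls: active means melting temperature shift of at least 10% of the positive control shift, at one fixed dose; inactive means the rest.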
# Tested on: Glutamate receptor ionotropic, NMDA 3A (GRIN3A) ligand-binding domain
# Assay: NR3A LBD thermal stabilization by compounds – biophysical, differential scanning fluorimetry, uHTS, primary screen (AID 1259313)
# Details: at 25 µM, active compounds read high, 0% = protein alone, 100% = glycine-bound protein
row,Compound,Tm shift relative to glycine control
1,O=C(/C=C(O)/C=C/c1ccc(O)cc1)/C=C/c1ccc(O)cc1,19% (active)
2,CCCCNC(=O)CSc1nc2ccc(NC(=O)CSc3nnc(COc4ccccc4C)n3C)cc2s1,-6%
3,CCN(CC)S(=O)(=O)c1ccc(NC(=O)c2cccnc2Cl)c(NC(=O)c2cccnc2Cl)c1,-0.78%
4,COc1ccc(OC)c(NC(=O)C2CCCN2S(=O)(=O)c2cccc3nsnc23)c1 (configuration not stated),13.4% (active)
5,COc1cccc(/C=N/NC(=O)c2[nH]nc3c2CCc2ccccc2-3)c1O,20.4% (active)
6,O=C(C1CC1)N1CCN=C1SCc1ccc(Cl)cc1,11.7% (active)
7,O=c1c2cc(Br)ccc2nc(-c2cccc(Cl)c2)n1O,-8.87%
8,CC(=O)NC(Cc1c[nH]c2ccccc12)C(=O)NCCc1ccccc1 (configuration not stated),1.08%
9,COc1ccccc1CNC(=O)c1cc(=O)c2ccccc2o1,-2.39%
10,O=C(NCc1cccs1)c1cc(-c2ccccn2)nc2ccc(Br)cc12,-0.39%
11,O=C(COC(=O)c1cccc(Br)c1)Nc1cccc2c1C(=O)c1ccccc1C2=O,14.9% (active)
12,O=[N+]([O-])c1cc(C(F)(F)F)ccc1NCCc1ccncc1,0.61%
13,O=C(CN(Cc1ccc(Br)cc1)S(=O)(=O)c1ccccc1)NCc1ccncc1,0.51%
14,COC(=O)C1(C)NC(c2ccc(C)cc2)C2C(=O)N(c3ccc(F)cc3)C(=O)C21 (configuration not stated),2.13%
15,NNc1nc2c(Cl)cccc2s1,-0.09%
16,CC(C)(C)c1cc2cccnc2n1Cc1ccccc1,-1.7%
17,Nn1c(SCc2ccccc2)nnc1C1CCCCC1,1.23%
18,C(=N\Nc1ccc2ccccc2n1)/c1ccc2c(c1)OCO2,-7.73%
19,CSCCC(NC(=O)c1ccccc1)C(=O)N1CCCCCCC1 (configuration not stated),0.17%
20,NS(=O)(=O)c1ccc(NC(=O)/C=C/c2ccccc2Cl)cc1,22.5% (active)
21,O=C(N/N=C/c1ccc(OCC2COCCO2)cc1)c1ccc(Br)cc1 (configuration not stated),8.82%
22,c1ccc(CN2CCC(N=C3NN=C(c4ccc5c(c4)OCCO5)CS3)CC2)cc1,-2.04%
23,Cc1ccc(NC(=S)N2CCN(c3ncccn3)CC2)cc1C,-1.38%
24,CCN(Cc1ccncc1)C(=O)c1cccc(S(=O)(=O)N2CCOCC2)c1,0.46%

row,Compound,Tm shift relative to glycine control
1,CC(Oc1ccccc1[N+](=O)[O-])C(=O)N/N=C/c1ccoc1 (configuration not stated),-0.52%
2,Cc1ccc(S(=O)(=O)N(C)c2ccc(OCC(=O)NC3=NCCS3)cc2)cc1,-0.31%
3,COc1ccc2c(c1)C(=O)CC(c1ccccc1)O2 (configuration not stated),-1.87%
4,Cc1ccc2cc(C#N)c(NCCNC(=S)NCCCN3CCOCC3)nc2c1,1.55%
5,COC(=O)C1=C(C)N(Cc2ccccc2)C(=NCCCOC(C)C)N[C@H]1c1ccccc1,-2.6%
6,N#C/C(=C(/O)Cc1cccc2ccccc12)c1nc2ccccc2s1,19.3% (active)
7,CCCCNC(=O)CSc1nc2ccc(NC(=O)CSc3nnc(N)s3)cc2s1,1.91%
8,COc1ccc2oc(=O)cc(-c3cc4ccccc4o3)c2c1,-4.08%
9,Nc1cc2c(cc1Br)-c1ccc(F)cc1C2=O,-2.14%
10,O=C(Cc1c[nH]c2ccccc12)N/N=C/c1cccc(F)c1,-4.78%
11,CCCCc1ccc(NC(=O)CN2C(=O)NC(Cc3ccccc3)C2=O)cc1 (configuration not stated),38.2% (active)
12,O=C(CSc1ccc(C(F)(F)F)cc1[N+](=O)[O-])NCCOc1ccccc1,-6.06%
13,O=C(Nc1ccc(S(=O)(=O)N2CCOCC2)cc1)c1ccc2ncsc2c1,23.1% (active)
14,CCOC(=O)c1c(C)oc2cc(Sc3ccccc3)c(O)c(O)c12,1.87%
15,Cc1cccc(N2C(=O)c3ccc(C(=O)Nc4cccc(C(=O)O)c4)cc3C2=O)c1,11.6% (active)
16,CCOc1ccc(S(=O)(=O)Nc2nccs2)cc1,-0.76%
17,COC(=O)c1nc(NC(=O)c2ccccc2)n[nH]1,-2.48%
18,CNC(=S)N/N=C/c1cn(Cc2ccc(C)cc2)c2ccccc12,-1.66%
19,CCOC(=O)C1=C(CN2CCCCCC2)NC(=O)NC1c1cccc([N+](=O)[O-])c1 (configuration not stated),0.15%
20,O=C(O)CC/C(=N\NC(=O)c1ccc(F)cc1)c1ccc(Br)cc1,-1.55%
21,CCOC(=O)C1(Cc2cccc(OC)c2)CCCN(S(=O)(=O)c2cccnc2)C1 (configuration not stated),0.32%
22,CSc1nc(N(C)NC(=O)c2cccc(C)c2)c2ccccc2n1,3.17%
23,COC(=O)Cn1cnc2scc(-c3ccc(C)c(C)c3)c2c1=O,0%
